Screening results as filed in PubChem BioAssay.
SENP8 block-1: blocks human SENP8 cleavage of Nedd8 substrate; Q96LD8; recombinant SENP8, Nedd8 substrate fluorescence; inhibition, % at 20 µM; 360,000 compounds, 0.64% hits; AID 602440; in the data active means inhibition mostly above about 40%, no sharp cut-off; inactive means mostly below about 27%
Target sequence (Q96LD8 whole entry, looked up): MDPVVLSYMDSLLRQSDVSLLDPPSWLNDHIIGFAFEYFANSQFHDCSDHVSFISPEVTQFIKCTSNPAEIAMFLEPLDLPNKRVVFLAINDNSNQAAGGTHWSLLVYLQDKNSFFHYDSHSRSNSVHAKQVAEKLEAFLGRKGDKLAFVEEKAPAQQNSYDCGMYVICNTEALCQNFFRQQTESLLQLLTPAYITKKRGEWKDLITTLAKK
PPC-1+TRAIL kill: kills PPC-1 cancer cells in the presence of TRAIL; 220,000 compounds, 0.41% hits; AID 1443; cell killing (% activity), % at 4 µM or 5 µM; PPC-1 cells + TRAIL, ATPLite viability luminescence;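 active means cell killing above 50% in the first pass at 4 µM, then a duplicate retest at 5 µM averaging 50% or more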;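 further: plate controls were cells with TRAIL plus DMSO for no effect and medium-only wells lacking cells for full effect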
SENP7 block: inhibitors of human SENP7 protease; Q9BQF6; recombinant SENP7, Z-RLRGG-aminoluciferin luminescence, 40 min; inhibition, % at 5 µM; 330,000 compounds, 1.5% hits; AID 434973;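 active means inhibition above about 50% at the single test dose, limit read from the data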;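 further: plate controls were DMSO with enzyme for no effect and no enzyme buffer wells for full effect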
Target sequence (Q9BQF6 706-1050 limits assumed): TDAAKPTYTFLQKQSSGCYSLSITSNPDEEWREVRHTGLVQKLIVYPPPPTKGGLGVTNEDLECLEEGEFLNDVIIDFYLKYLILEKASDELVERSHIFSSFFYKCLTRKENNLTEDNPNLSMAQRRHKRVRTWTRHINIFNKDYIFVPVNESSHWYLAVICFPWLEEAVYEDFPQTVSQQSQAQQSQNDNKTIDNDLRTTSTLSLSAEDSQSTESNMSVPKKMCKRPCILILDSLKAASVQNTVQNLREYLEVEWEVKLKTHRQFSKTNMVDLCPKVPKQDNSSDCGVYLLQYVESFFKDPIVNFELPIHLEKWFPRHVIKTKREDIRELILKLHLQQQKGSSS
SENP8 block-2: inhibitors of human SENP8 protease | Q96LD8 | 330,000 compounds, 1.2% hits | purified SENP8, Z-RLRGG-aminoluciferin cleavage, luminescence | inhibition, % at 10 µM; in the data active means inhibition above about 50%
C8 TRAIL sens: sensitizes caspase-8 expressing cells to TRAIL; NB7+C8 cells + TRAIL, ATPlite viability luminescence; inhibition (viability loss, TRAIL sensitization), % at 10 µM; 360,000 compounds, 1% hits;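 active means compounds causing at least 50% loss of cell viability in the single-dose screen, relative to plate controls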
SENP6 block: blocks the human protease SENP6; Recombinant SENP6 catalytic domain, aminoluciferin luminescence; 330,000 compounds, 1.8% hits; inhibition, % at 10 µM;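 active means inhibition above about 50% at the single tested dose, limit read from the data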;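 further: plate controls were DMSO wells with enzyme for no effect and DMSO wells lacking enzyme for full effect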
SENP8 conf: human SENP8 inhibition, confirmed | inhibition, % at 12.5 µM | AID 488912 | shares compounds with SENP7 block | 6,200 compounds, 40% hits | Recombinant SENP8, Z-RLRGG-aminoluciferin luminescence, 60 min;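 active means mean inhibition across replicates above about 50%, limit read from the data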
SENP6 confirm: human SENP6 inhibition, confirmed | inhibition, % at 12.5 µM | shares compounds with SENP7 block | 6,200 compounds, 58% hits | recombinant SENP6, Z-RLRGG-aminoluciferin luminescence
SENP7 confirm: confirmation of human SENP7 protease inhibitors. shares compounds with SENP7 block. 6,200 compounds, 69% hits. inhibition, % at 12.5 µM. recombinant SENP7, Z-RLRGG-aminoluciferin luminescence, 40 min
Casp3 SENP sel: selectivity test for SENP inhibitors: human caspase-3 inhibition; AID 488918; inhibition, % at 12.5 µM; purified caspase-3, Z-DEVD-aminoluciferin luminescence, 60 min; 6,200 compounds, 60% hits; shares compounds with SENP7 block;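 active means mean inhibition above about 50%, limit read from the data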;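 further: plate controls were enzyme with DMSO for no effect and wells without caspase-3 for full effect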
SENP luc ctr: counter-screen for SENP inhibitors: luminescence interference | inhibition, % at 12.5 µM | 6,200 compounds, 39% hits | Pre-incubated SENP8/Z-RLRGG-aminoluciferin, luciferase luminescence interference | AID 488919 | shares compounds with SENP7 block;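 active means mean inhibition above about 50% when retested at one dose, limit read from the data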;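 further: plate controls were DMSO wells with completed reaction for no effect and substrate without enzyme for full effect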
* hit, by the source's call. In the library only some 3% were active in any assay of this set; here they are far more common.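 How the source made its calls, unless noted: active means mean inhibition above about 50% in the one-dose retest (limit read from the data); inactive means the rest.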

`CCOC(=O)c1c(C)[nH]c(C)c1S(=O)(=O)NC(CC)CN1CCOCC1` (centres undefined) gave SENP8 block-1 13.7, SENP7 block 23.4, SENP8 block-2 2.5, C8 TRAIL sens 5.8 and SENP6 block 10.5.
O=C1c2ccccc2C(c2nnnn2C2CCCCC2)N1CCc1ccc(O)cc1 (centres undefined) was read as SENP8 block-1 15.5 and C8 TRAIL sens 2.2.
`CCc1ccc(-n2nc3cc(C)c(N)cc3n2)cc1` gave SENP8 block-1 -434.1, SENP7 block -16.2, SENP8 block-2 48.9, C8 TRAIL sens 65.6*, SENP6 block 68.7*, SENP8 conf 72.8*, SENP6 confirm 75.6*, SENP7 confirm 96.7*, Casp3 SENP sel 68.7* and SENP luc ctr 29.6.
For CC(C)Cn1cc(C(=O)NCc2cccs2)c2c3ccccc3n(C)c2c1=O the results were SENP8 block-1 -314.0, PPC-1+TRAIL kill -0.9, SENP7 block 61.7*, SENP8 block-2 5.0, C8 TRAIL sens 16.0, SENP6 block 2.8, SENP8 conf -1.0, SENP6 confirm -0.4, SENP7 confirm -5.2, Casp3 SENP sel -1.5 and SENP luc ctr -6.0.
For O=C(O)c1ccc(N/N=C/c2ccc(F)c(F)c2)cc1 the results were SENP8 block-1 -115.5, PPC-1+TRAIL kill 10.3, SENP7 block 97.4*, SENP8 block-2 96.5*, C8 TRAIL sens 5.5, SENP6 block 97.8*, SENP8 conf 99.0*, SENP6 confirm 99.7*, SENP7 confirm 102.4*, Casp3 SENP sel 96.7* and SENP luc ctr 97.9*.
For CCOc1ccc(N=Cc2c(C)[nH]n(-c3nc4ccccc4[nH]3)c2=O)cc1 the results were SENP8 block-1 15.7, PPC-1+TRAIL kill 73.9*, SENP7 block 85.1*, SENP8 block-2 79.5*, C8 TRAIL sens 86.8*, SENP6 block 93.7*, SENP8 conf 49.0, SENP6 confirm 35.0, SENP7 confirm 50.1*, Casp3 SENP sel 74.7* and SENP luc ctr 69.3*.
`CC1=NN(c2ccccc2)C(=O)/C1=C\c1ccc(Oc2ccc([N+](=O)[O-])cc2[N+](=O)[O-])cc1` gave SENP8 block-1 41.1*, PPC-1+TRAIL kill 1.1, SENP7 block 68.4*, SENP8 block-2 3.8, C8 TRAIL sens -2.6, SENP6 block 25.2, SENP8 conf 11.3, SENP6 confirm 14.5, SENP7 confirm -0.1, Casp3 SENP sel -0.8 and SENP luc ctr 0.1.
For COc1cccc(C(=O)N=c2sc3c(C)ccc(OC)c3n2C)c1 the results were SENP8 block-1 -487.1, PPC-1+TRAIL kill 14.4, SENP7 block 96.8*, SENP8 block-2 68.1*, C8 TRAIL sens 18.9, SENP6 block 5.8, SENP8 conf 11.2, SENP6 confirm 21.8, SENP7 confirm 9.3, Casp3 SENP sel 13.1 and SENP luc ctr 18.9.
O=C(O)CCNc1ccc(NCCC(=O)O)c2c1C(=O)c1ccccc1C2=O was read as SENP8 block-1 23.2, SENP7 block 12.2, SENP8 block-2 19.8, C8 TRAIL sens 0.6 and SENP6 block 4.5.
For CC(=O)Nc1c(Cl)cc2c(c1Cl)C(=O)c1ccccc1-2 the results were SENP8 block-1 3.0 and C8 TRAIL sens -3.8.
For C#CCNC(=O)c1ccc(OCc2ccccc2)cc1Cl the results were SENP8 block-1 10.8, PPC-1+TRAIL kill 15.4, SENP7 block 64.4*, SENP8 block-2 63.4*, C8 TRAIL sens -1.0, SENP6 block 75.1*, SENP8 conf 69.8*, SENP6 confirm 66.9*, SENP7 confirm 87.0*, Casp3 SENP sel 80.0* and SENP luc ctr 69.4*.
Screening Cn1ccc(C(=O)Nc2ccc(Br)cc2Br)n1 returned SENP8 block-1 12.2, PPC-1+TRAIL kill 8.5, SENP7 block 39.3, SENP8 block-2 37.5, C8 TRAIL sens 6.6, SENP6 block 66.3*, SENP8 conf 43.3, SENP6 confirm 44.5, SENP7 confirm 65.1*, Casp3 SENP sel 54.2* and SENP luc ctr 20.5.
N/C(=N\OC(=O)/C=C/c1ccccc1)c1ccccc1 was read as SENP8 block-1 9.2, PPC-1+TRAIL kill -1.8, SENP7 block -1.5, SENP8 block-2 80.4*, C8 TRAIL sens 43.2, SENP6 block 89.8*, SENP8 conf 89.7*, SENP6 confirm 89.4*, SENP7 confirm 99.1*, Casp3 SENP sel 90.0* and SENP luc ctr 82.9*.
For Cc1cc2nc(-c3ccc(NC(=O)C(C)C)cc3)oc2cc1C the results were SENP8 block-1 inactive, PPC-1+TRAIL kill 12.3, SENP7 block 70.2*, SENP8 block-2 20.8, C8 TRAIL sens 20.7, SENP6 block 25.7, SENP8 conf 13.5, SENP6 confirm 14.2, SENP7 confirm 28.8, Casp3 SENP sel 45.1 and SENP luc ctr 17.4.
For O=C(Nc1ccc(-c2noc(CCc3ccccc3)n2)cc1)c1ccco1 the results were SENP8 block-1 -9.5, PPC-1+TRAIL kill 5.2, SENP7 block 60.2*, SENP8 block-2 54.5*, C8 TRAIL sens 21.1, SENP6 block 78.1*, SENP8 conf 67.8*, SENP6 confirm 71.0*, SENP7 confirm 89.8*, Casp3 SENP sel 52.6* and SENP luc ctr 10.5.
For COc1ccc(C(=O)Nc2cccc(C)c2)cc1 the results were SENP8 block-1 16.4, PPC-1+TRAIL kill 37.2, SENP7 block 89.7*, SENP8 block-2 78.3*, C8 TRAIL sens 47.8, SENP6 block 91.8*, SENP8 conf 83.8*, SENP6 confirm 85.6*, SENP7 confirm 99.0*, Casp3 SENP sel 92.0* and SENP luc ctr 85.0*.
`CN(C)c1ccc(C(=O)/C=C/c2cccnc2)cc1` gave SENP8 block-1 -22.1, SENP7 block -7.6, SENP8 block-2 -9.7, C8 TRAIL sens 10.7 and SENP6 block -10.5.
CCN(C(=O)C1CCCN(c2ncnc3c2nc2n3CCCCC2)C1)c1cccc(Cl)c1 (centres undefined) was read as SENP8 block-1 -0.1, SENP7 block 14.6, SENP8 block-2 -5.1, C8 TRAIL sens 9.5 and SENP6 block -13.3.
For CCN1C(=O)N[C@@H](c2cccs2)C(C(C)=O)=C1C the results were SENP8 block-1 19.4, PPC-1+TRAIL kill 5.4, SENP7 block 5.8, SENP8 block-2 10.7, C8 TRAIL sens -13.8 and SENP6 block -5.8.
